Measured values taken from the supplement of paper PMC6555819.

Tests used:
Assay in all cases: PBM binding z-score (relative to random genomic background probes); higher = stronger binding; sequences stand for … in GC…GCGATTGACAGCGTAGAATGAAGG
[1] = tested on: RARb homodimer (NR concentration 270 nM)
Method in brief: (§1)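 Binding z-scores take random background probes as their reference. They come from custom Agilent 4×180K protein-binding microarrays incubated 1 h with ligand-free nuclear receptor dimers, with antibodies against each partner (one per run) detecting binding. Scanned fluorescence was regression-normalized.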

[2] = tested on: RARg:RXRa (NR concentration 270 nM, RXRa partner concentration 90 nM)
Method in brief: as §1

[3] = tested on: RARg homodimer (NR concentration 270 nM)
Method in brief: as §1

[4] = tested on: RXRa DBDmut IVT, anti-RXR (DBD mutation: RXRa K156A/R161A, NR concentration 90 nM)
Method in brief: as §1

[5] = tested on: RXRa homodimer (NR concentration 180 nM)
Method in brief: as §1

[6] = tested on: THRa:RXRa (NR concentration 90 nM, RXRa partner concentration 90 nM)
Method in brief: as §1

[7] = tested on: THRa homodimer (NR concentration 90 nM)
Method in brief: as §1

[8] = tested on: VDR homodimer (NR concentration 270 nM)
Method in brief: as §1

Sequence	PBM binding z-score [1]	PBM binding z-score [2]	PBM binding z-score [3]	PBM binding z-score [4]	PBM binding z-score [5]	PBM binding z-score [6]	PBM binding z-score [7]	PBM binding z-score [8]
CCTACTGGGCCATTCAGAGGTCATTGCTCATATG	3.78	4.44	3.16	0.998	3.47	3.03	1.28	3.65
CGTGCAAGGTCAGCAGGTCAGTGAAAGCGACGTG	4.76	6.54	7.05	2.5	5.2	4.03	2.04	1.73
CGTTCAAGGTCAGAGAGGTCAGTGAATGCCGAGT	5.35	6.32	7.17	3.83	5.61	4.37	3.21	5.8
GCTGCTAGGTCAACTCATGGTCAGCTAAAGCTCG	3.69	5.16	5.42	1.45	2.86	3.17	1.15	0.269
TCTTGTAGATCCATAGAGGTTAAGAAAGTGCGCT	1.25	0.611	0.378	0.691	1.1	1.07	-0.276	0.319
ATATGTAGGTTAAGGGTCATTCCGGTTGGTTCGC	3.85	4.63	3.26	2.44	5.95	3.49	1.62	4.26
CAGCCTAGGTCAGGGACAGTATAGGAGGAACGTT	2.6	3.02	3.8	0.364	1.77	2.37	0.952	0.0373
